HP1b chromo inh = blocks HP1-beta chromodomain binding to methylated histone tails; P83916; AlphaScreen HP1-beta / biotin-H3K9me3 peptide binding; Potency, µM (titrated, usually from 114 µM), without a hit: at the highest dose activity change, negative = inhibition, most hits filed as inhibitors; 390,000 tested, 0.56% active; AID 540317; note: nearly all actives have a fitted effect of over 70% in size
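HP1-beta protein (50 nM final) preincubated 30 min at room temperature with biotinylated H3(1-18)K9me3 peptide (50 nM) in PBS pH 7.4, 0.01% Tween-20, then compound added for 30 min. AlphaScreen streptavidin donor/nickel chelate acceptor beads (10 ug/mL final), 30 min dark, luminescence read.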
GLS inh = glutaminase GLS (human) inhibition; O94925; GLS enzymatic activity, qHTS titration; Potency, µM (series often up to 45.5 µM), inactives show top-dose activity change, negative = inhibition, actives largely listed as inhibitors; 410,000 tested, 0.21% active; AID 624170; note: % is set by controls: 0 for no effect and ±100 for the full control effect
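Glutamate formation by hKGA was monitored fluorometrically using coupled glutamate oxidase, HRP and Amplex Red. Substrate was added as 1 mM L-glutamine solution; incubation was 30 min at RT after an initial read.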
BAZ2B inh = inhibitors of human BAZ2B bromodomain; AlphaScreen BAZ2B-H3K14Ac peptide displacement; AID 504333; Q9UIF8; 360,000 tested, 4.4% active; Potency, µM (top dose mostly 114 µM), for inactives: at the top dose activity change, negative = inhibition, hits mostly inhibitors; note: % is set by controls: 0 for no effect and ±100 for the full control effect; nearly all actives have a fitted effect of over 60% in size
Target sequence (Q9UIF8 whole entry, looked up): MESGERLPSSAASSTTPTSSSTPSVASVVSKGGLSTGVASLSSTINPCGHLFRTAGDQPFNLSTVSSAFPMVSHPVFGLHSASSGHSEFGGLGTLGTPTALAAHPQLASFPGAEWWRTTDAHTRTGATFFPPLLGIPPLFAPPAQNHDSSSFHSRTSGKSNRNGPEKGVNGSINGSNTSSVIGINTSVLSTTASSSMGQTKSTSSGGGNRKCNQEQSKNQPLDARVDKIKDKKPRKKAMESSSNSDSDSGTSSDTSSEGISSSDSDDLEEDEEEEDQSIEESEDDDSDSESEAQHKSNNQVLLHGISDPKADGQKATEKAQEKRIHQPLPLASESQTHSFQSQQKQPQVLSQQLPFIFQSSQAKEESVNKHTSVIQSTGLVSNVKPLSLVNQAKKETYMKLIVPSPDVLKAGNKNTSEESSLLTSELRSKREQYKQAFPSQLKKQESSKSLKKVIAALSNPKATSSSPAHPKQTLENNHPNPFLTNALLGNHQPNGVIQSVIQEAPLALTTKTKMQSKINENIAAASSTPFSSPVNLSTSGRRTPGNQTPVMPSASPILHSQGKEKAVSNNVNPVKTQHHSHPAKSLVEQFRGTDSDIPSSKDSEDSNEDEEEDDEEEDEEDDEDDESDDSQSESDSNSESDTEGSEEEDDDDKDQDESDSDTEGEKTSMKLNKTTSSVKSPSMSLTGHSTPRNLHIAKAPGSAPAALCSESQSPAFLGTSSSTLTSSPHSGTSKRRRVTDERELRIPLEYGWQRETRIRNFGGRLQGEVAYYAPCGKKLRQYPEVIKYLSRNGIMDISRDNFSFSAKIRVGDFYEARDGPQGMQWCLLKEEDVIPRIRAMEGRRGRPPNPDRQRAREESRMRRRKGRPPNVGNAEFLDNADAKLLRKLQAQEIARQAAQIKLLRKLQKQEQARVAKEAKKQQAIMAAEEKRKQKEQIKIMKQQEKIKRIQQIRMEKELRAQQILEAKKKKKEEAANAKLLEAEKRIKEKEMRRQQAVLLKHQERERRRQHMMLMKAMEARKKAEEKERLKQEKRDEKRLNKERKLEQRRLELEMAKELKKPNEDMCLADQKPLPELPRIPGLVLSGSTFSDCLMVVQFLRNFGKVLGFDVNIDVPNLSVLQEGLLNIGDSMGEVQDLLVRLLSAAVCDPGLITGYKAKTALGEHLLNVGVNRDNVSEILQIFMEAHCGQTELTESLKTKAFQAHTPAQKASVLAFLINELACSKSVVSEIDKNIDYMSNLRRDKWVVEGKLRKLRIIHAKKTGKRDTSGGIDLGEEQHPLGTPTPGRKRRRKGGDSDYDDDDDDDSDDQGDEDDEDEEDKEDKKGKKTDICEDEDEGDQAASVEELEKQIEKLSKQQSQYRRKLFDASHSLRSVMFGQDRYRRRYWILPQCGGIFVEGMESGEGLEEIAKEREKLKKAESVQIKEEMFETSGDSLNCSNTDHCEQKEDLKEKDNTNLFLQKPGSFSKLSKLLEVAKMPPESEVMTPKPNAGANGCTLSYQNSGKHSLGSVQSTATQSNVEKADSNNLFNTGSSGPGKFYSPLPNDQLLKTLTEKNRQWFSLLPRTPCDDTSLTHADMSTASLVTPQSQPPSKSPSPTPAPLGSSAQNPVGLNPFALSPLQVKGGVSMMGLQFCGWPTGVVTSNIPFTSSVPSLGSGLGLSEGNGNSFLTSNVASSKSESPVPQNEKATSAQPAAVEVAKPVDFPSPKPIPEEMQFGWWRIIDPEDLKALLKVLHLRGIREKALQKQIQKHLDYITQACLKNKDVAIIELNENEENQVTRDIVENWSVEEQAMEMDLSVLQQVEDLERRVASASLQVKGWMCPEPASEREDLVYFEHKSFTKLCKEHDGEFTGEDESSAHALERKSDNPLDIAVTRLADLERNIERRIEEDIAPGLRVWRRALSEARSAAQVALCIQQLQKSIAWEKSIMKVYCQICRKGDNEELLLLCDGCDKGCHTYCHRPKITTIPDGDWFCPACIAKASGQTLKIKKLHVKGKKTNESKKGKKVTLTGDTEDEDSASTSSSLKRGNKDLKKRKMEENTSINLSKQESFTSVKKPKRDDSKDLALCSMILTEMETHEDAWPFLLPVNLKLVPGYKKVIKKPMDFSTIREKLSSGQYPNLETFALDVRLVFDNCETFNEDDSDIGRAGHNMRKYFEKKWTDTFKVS
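Multi-concentration screen (max 110 uM) measuring displacement of acetylated histone H3 peptide from BAZ2B by AlphaScreen, using 50 nM protein, 50 nM peptide and 10 ug/mL streptavidin donor plus Ni-chelate acceptor beads.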
JMJD2A Tudor inh = inhibitors of human JMJD2A Tudor domain; O75164; AlphaScreen JMJD2A-Tudor / H3K4me3 peptide binding; Potency, µM (doses to about 114 µM), for inactives: at the highest dose activity change, negative = inhibition, hits mostly inhibitors; 390,000 tested, 4.4% active; AID 504339; note: % is set by controls: 0 for no effect and ±100 for the full control effect; nearly all actives have a fitted effect of over 50% in size
G9a inh = inhibitors of human histone lysine methyltransferase G9a; G9a H3K9 monomethylation, AlphaScreen, 2 h; Potency, µM (series often up to 102 µM), for inactives: at the top dose activity, negative = inhibition, actives largely listed as inhibitors; 350,000 tested, 8.8% active; note: % is set by controls: 0 for no effect and ±100 for the full control effect; nearly all actives have a fitted effect of over 75% in size
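Compounds were preincubated with 20 nM G9a for 15 min, after which biotinylated H3K9 peptide (500 nM) and SAM (20 uM) started a 2 h room-temperature reaction. Monomethylated product was quantified by antibody-based AlphaScreen chemiluminescence.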
L3MBTL1 inh = inhibitors of human L3MBTL1. Q9Y468. AlphaScreen L3MBTL1–H3K9me1 peptide binding. Potency, µM (series often up to 57.1 µM), for inactives: at the highest dose activity, negative = inhibition, usual class: inhibitors. 230,000 tested, 0.66% active; note: % is set by controls: 0 for no effect and ±100 for the full control effect; nearly all actives have a fitted effect of over 60% in size
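Displacement of a biotinylated histone H3(1-15) peptide monomethylated at Lys9 (75 nM) from L3MBTL1 (50 nM) was measured by AlphaScreen after a 30 min room-temperature compound incubation; cefsulodin titration served as intraplate control.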
Starred values were filed as active, the others as inactive; u = inconclusive; x = no result given; [ ] = dose if it differs, or a comment. The list is not random: actives were taken first. Their share in the collection is about 10%. Calls come from the whole dose curve; as a rule, active = well fitted curve in the direction sought with a large enough effect; inconclusive = small, poorly fitted or top-dose-only effect, or another doubt; inactive = no such curve, though single readings can be large; an effect the other way counts as inactive or inconclusive. Potency is the fitted concentration of half-maximal effect.

SMILES	HP1b chromo inh	GLS inh	BAZ2B inh	JMJD2A Tudor inh	G9a inh	L3MBTL1 inh
COCCn1c(SCC(=O)Nc2cccc(C)c2C)nc2c(oc3ccccc32)c1=O	40%	-3%	-2%	-5%	13%[59 µM]	x
CC(=O)N1CCOc2cc(S(=O)(=O)Nc3c(C)cccc3C(C)C)c(Cl)cc21	30%	0%	-2%	-20%	u	-3%
Cc1cc(=O)[nH]c2nnc(SCc3cccc(F)c3)n12	0%	-12%	-2%	-16%	1%[59 µM]	x
Cc1ccc(C(=O)N2CCc3cc(CNC(=O)c4ccccc4F)ccc32)cc1	-2%	-9%	-14%	-26%	-2%[59 µM]	x
CC(=O)Nc1ccc(Nc2nc(-c3sc(NC(C)=O)nc3C)cs2)cc1	-13%	44%	50µM*	u	50µM*	2%
COc1ccc(/C=N/NC(=O)c2nnn(-c3nonc3N)c2-c2cccs2)cc1OC	28%	3%	56µM*	-23%	-3%[0.0925 µM]	x
COc1ccc(NC(=O)Nc2ccccc2OCc2cc(=O)n3ccccc3n2)c(OC)c1	0%[57 µM]	-5%	-7%	-20%	-30%[59 µM]	x
Cn1nccc1/C=C(/C#N)S(=O)(=O)c1ccccc1	-10%	-7%	3%	40µM*	0%[59 µM]	7%
COc1cc2c(C(=O)N3CCN(c4ccc(F)cc4)CC3)cn(CC(C)C)c(=O)c2cc1OC	11%	17%	-5%	-22%	-5%[59 µM]	x
C(=N\N1CCN(Cc2ccccc2)CC1)/c1cccs1	-19%	5%	u	u	u	-25%
COC(=O)c1ccc(Oc2cc(C)nc(SC)n2)cc1	u	u	4%	28µM*	11%[59 µM]	5%
CC(/C=N/Nc1nc(C)cc(=O)[nH]1)=C\c1ccccc1	72%	1%	-4%	-17%	u	x
O=C(NNc1ncnc2c1cnn2-c1ccccc1)c1cccc(Cl)c1	100%	-6%	19%	-21%	u	x
CN(N)C(=S)Nc1ccc(F)cc1	43%	33%	-17%	-8%	50µM*	11%
Cc1ccc2c(c1)N(C(=O)CSc1nncn1C)C(C)(C)c1ssc(=S)c1-2	-33%	6%	x	79µM*	14µM*	u
CC(C)(C)c1ccccc1Nc1nc(C#N)nc(NC2CCCC2)n1	x	x	x	-17%	x	x
Fc1ccccc1C1c2[nH]c3ccccc3c2CCN1Cc1cccn1-c1ncccn1 (stereo not given)	u	11%	32µM*	u	x	-7%
Cc1ccc(-c2cnc(NCc3cc4c(cc3[N+](=O)[O-])OCO4)n2C)cc1C	u	13%	-14%	32µM*	0%	-8%
CCS(=O)(=O)N1CCc2cc(C(=O)N3CCN(c4ccccc4)CC3)ccc21	51%	2%	4%	3%	-35%[59 µM]	x
c1ccc(OCc2nnc3sc(C4COc5ccccc5O4)nn23)cc1 (stereo not given)	16µM*	-10%	50µM*	50µM*	7.9µM*	x
CCOC(=O)c1c(NC(=O)COc2ccccc2)sc2c1CC(C)(C)NC2(C)C	23%	-7%	-25%	-8%	-6%	-3%
CN(C)CCc1cc2c(c3c1ccc1ccccc13)OCO2	u	9%	u	-54%	40µM*	-4%
C=Cc1ccc(C(=O)N2CCCC(Nc3ccc4c(c3)OCCO4)C2)cc1 (stereo not given)	-30%	4%	u	u	40µM*	x
O=C(CN1C(=O)/C(=C/c2ccc(C(F)(F)F)cc2)Sc2ccccc21)NCCCN1CCOCC1	22%	-5%	-29%	-19%	-7%[59 µM]	x
COc1ccc(C(=O)/C=C/c2cn(CC(O)CN3CCCCCC3)c3ccccc23)cc1OC (stereo not given)	-18%	0%	28µM*	u	u	x

Compound activity: PubChem BioAssay, National Center for Advancing Translational Sciences (NCATS)
